The results in this text go back to PubChem BioAssay (NCATS).

The nature of assay [1]: Cell Viability - BJ (AID 421; calls by dose curve;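 note: potency is the fitted concentration of half-maximal effect; cells exposed to compound for 40 hours at 37 °C before readout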). The note with it: BJ fibroblast viability, qHTS. Summed up: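 Normal human BJ foreskin fibroblasts, 1500/well in complete medium, treated 40 hr at 37 °C. Cellular ATP by CellTiter-Glo luminescence; normalized to DMSO and 100 uM tamoxifen, AC50 from Hill fit.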
For orientation: qHTS replaces the single test concentration by a dilution series.

Assay [2] is described as follows: Cell Viability - HepG2 (AID 433; calls by dose curve;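 note: potency is the fitted concentration of half-maximal effect; cells exposed to compound for 40 hours; potency for ATP loss meaning cytotoxicity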). The note with it: qHTS. Summed up: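 Read-out is luciferase-based quantitation of cellular ATP as a measure of viable HepG2 cells after 40 h treatment at 37 °C. Signal decrease is scaled between DMSO-only and 100 uM tamoxifen controls, with AC50 fitted by the Hill equation.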
Assay [3] in a line: Cell Viability - Mesenchymal (AID 546).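 Note: cells exposed to compound for 40 hours before reading.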 Conditions: mesenchymal cells viability, qHTS; activity change, negative = cytotoxicity: at 91.7 µM (top of the series). Summed up: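 Normal human renal glomerulus-derived kidney mesenchymal cells, 1000 per well in complete medium, were treated with compounds for 40 hr at 37 °C. Viability was read as intracellular ATP by CellTiter-Glo luminescence; AC50 values came from Hill-equation fits of qHTS concentration-response data.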

Assay [4] in a line: Cellular Toxicity (caspase-3) Jurkat (AID 655).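 Note: cells exposed to compound for 16 h at 37 °C before reading.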 The note with it: Jurkat caspase-3 activation, luminescence; caspase-3 activation: at 92.2 µM (top of the series), DMSO = 0%, tamoxifen = 100%. The gist of the method: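 5000 Jurkat cells/well; compound 16 hr, 37 °C; Caspase-Glo 3/7 added, 20 min RT; luminescence read. Norm: DMSO = 0%, tamoxifen 100 uM = 100%. AC50, Hill model.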

A short description of assay [5]: Cell Viability - LYMP2-003 (AID 965).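 Note: cells exposed to compounds for 24 h before reading; 0% = DMSO only and full effect = 92 µM tetraoctylammonium bromide; nearly all actives have a fitted effect of over 50% in size.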 The note with it: LYMP2-003 lymphoblastoid cell viability; series mostly up to 92.2 µM. Summed up:
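Seed 2500 lymphoblastoid cells/well; incubate 5 hr, 37 C; add compounds; incubate 24 hr, 37 C; add CellTiter-Glo, 30 min RT; read luminescence. AC50 from Hill fit.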

A short description of assay [6]: Cell Viability - LYMP2-011 (AID 969).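 Note: cells exposed to compound for 24 hours; 0% = DMSO only and full inhibition = 92 µM tetraoctylammonium bromide; nearly all actives have a fitted effect of over 60% in size.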 Conditions: LYMP2-011 lymphoblastoid cells viability; series mostly up to 92.2 µM. The gist of the method:
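Acute toxicity is scored as a concentration-dependent drop in intracellular ATP of a human lymphoblastoid line after 24 hr treatment. Values are AC50s modeled with the Hill equation.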

The nature of assay [7]: Cell Viability - LYMP2-021 (AID 974).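 Note: compound exposure lasts 24 hours at 37 °C; % is set by controls: 0 for no effect and ±100 for the full control effect; nearly all actives have a fitted effect of over 55% in size.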 Conditions: LYMP2-021 lymphoblastoid cells viability; series mostly up to 92.2 µM. The gist of the method: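 Concentration-response cytotoxicity in a human lymphoblastoid line: 24 hr treatment at 37 C in complete culture medium, tetraoctylammonium bromide as positive control, luminescent ATP quantitation as viability measure.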
A short description of assay [8]: Cell Viability - LYMP2-023 (AID 975).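 Note: cellular ATP measured by luciferase luminescence as viability proxy; cells exposed to compound for 24 hours at 37 °C; plate controls were DMSO only for no effect and 92 µM tetraoctylammonium bromide control for full effect; nearly all actives have a fitted effect of over 55% in size.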 The note with it: LYMP2-023 lymphoblastoid cell viability; series mostly up to 92.2 µM. The gist of the method:
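Concentration-dependent drop in intracellular ATP measures acute cytotoxicity in a human lymphoblastoid line treated for 24 hours in complete culture medium. AC50 values are taken from Hill-equation fits of qHTS data.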

Assay [9] in a line: Cell Viability - LYMP2-025 (AID 976).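 Note: plate controls were DMSO only for no effect and tetraoctylammonium bromide control for full effect.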 Conditions: LYMP2-025 lymphoblastoid cell viability; series mostly up to 92.2 µM. The gist of the method:
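In qHTS format, LYMP2-025 lymphoblastoid cells in complete culture medium received compound for 24 hr; ATP-based CellTiter-Glo signal gave viability, with AC50 derived by Hill equation.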

Assay [10] can be described thus: Cell Viability - LYMP2-002 (AID 977).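 Note: plate controls were DMSO only for no effect and 92 µM tetraoctylammonium bromide for full effect.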 The note with it: LYMP2-002 lymphoblastoid cell viability, qHTS; series mostly up to 92.2 µM. Summed up:
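Luminescent ATP readout (CellTiter-Glo, 30 min room temperature) after 24 h compound exposure at 37 C of a human lymphoblastoid line, 2500 cells/well. AC50 values derived by standard Hill fitting of qHTS concentration-response data.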

Assay [11] can be described thus: Cell Viability - LYMP2-008 (AID 980). Note: % is set by controls: 0 for no effect and ±100 for the full control effect; nearly all actives have a fitted effect of over 60% in size. The note with it: LYMP2-008 lymphoblastoid cell viability, qHTS; series mostly up to 92.2 µM. Summed up: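 Acute cytotoxicity is scored as concentration-dependent loss of cellular ATP in a human lymphoblastoid line after 24 hr treatment at 37 C. ATP is quantified by luciferase luminescence.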
Assay [12] can be described thus: Cell Viability - LYMP2-014 (AID 983).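 Note: plate controls were DMSO only for no effect and 92 µM tetraoctylammonium bromide for full effect; nearly all actives have a fitted effect of over 50% in size.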 Conditions: LYMP2-014 lymphoblastoid cells, viability qHTS; series mostly up to 92.2 µM. Summed up:
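Decrease in intracellular ATP after 24 hr treatment at 37 C, measured by luciferase luminescence, indicated cytotoxicity. Concentration-response data were fitted with the standard Hill equation to give AC50.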

The nature of assay [13]: Cell Viability - LYMP2-016 (AID 984).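 Note: cells exposed to compound for 24 hours at 37 °C; % is set by controls: 0 for no effect and ±100 for the full control effect; nearly all actives have a fitted effect of over 55% in size.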 Conditions: LYMP2-016 lymphoblastoid cell viability, qHTS; series mostly up to 92.2 µM. Summed up:
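Cells were seeded at 2500 per well and rested 5 hr before a 24 hr compound exposure at 37 C. Viability was then gauged as cellular ATP by luciferase luminescence, with AC50 values fitted to the Hill equation.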

Assay [14] can be described thus: Cell Viability - LYMP2-018 (AID 985).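 Note: plate controls were DMSO only for no effect and tetraoctylammonium bromide at 92 µM for full effect; nearly all actives have a fitted effect of over 50% in size.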 Conditions: LYMP2-018 lymphoblastoid cells, viability (qHTS); series mostly up to 92.2 µM. Summed up: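 Acute cytotoxicity is scored as a concentration-dependent drop in intracellular ATP after 24 hr exposure of the lymphoblastoid line in complete culture medium, measured by luciferase luminescence. Potency is expressed as AC50 from Hill modelling.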

Assay [15] can be described thus: Cell Viability - LYMP2-022 (AID 987).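 Note: 0% = DMSO alone and full effect = tetraoctylammonium bromide at 92 µM; nearly all actives have a fitted effect of over 55% in size.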 Conditions: LYMP2-022 lymphoblastoid cell viability; series mostly up to 92.2 µM. Summed up: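 Acute toxicity in a human lymphoblastoid line is scored as decreased intracellular ATP after 24 hr compound treatment at 37 C. ATP is measured by CellTiter-Glo luminescence; curves are fitted with the Hill equation to give AC50.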

The nature of assay [16]: Cell Viability - LYMP2-024 (AID 988).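 Note: plate controls were DMSO only for no effect and 92 µM tetraoctylammonium bromide for full effect; nearly all actives have a fitted effect of over 60% in size.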 Conditions: LYMP2-024 lymphoblastoid cell viability; series mostly up to 92.2 µM. Summed up:
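Acute toxicity is measured as concentration-dependent loss of intracellular ATP in a human lymphoblastoid line treated 24 hours at 37 C. Luciferase luminescence quantifies ATP; AC50 values come from standard Hill-equation modelling.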

A short description of assay [17]: Cell Viability - LYMP2-026 (AID 989). Note: % is set by controls: 0 for no effect and ±100 for the full control effect; nearly all actives have a fitted effect of over 50% in size. The note with it: LYMP2-026 lymphoblastoid cell viability, qHTS; series mostly up to 92.2 µM. Summed up:
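Concentration-dependent loss of intracellular ATP in human lymphoblastoid cells after 24 hr at 37 C, quantified by luciferase luminescence. AC50 derived from standard Hill equation.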

Assay [18] in a line: qHTS assay for small molecule antagonists of retinoid X receptor alpha signaling (AID 588546; active = well fitted inhibition curve with a large enough effect in the signal ratio, with a control signal flat, not every such curve was filed as active; the % refers to the signal ratio;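 note: cells stimulated with 9-cis-retinoic acid as agonist; % is set by controls: 0 for no effect and ±100 for the full control effect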). The note with it: HEK293T RXRa-UAS-bla, beta-lactamase ratio, antagonist mode; measured here: W530 green channel, cytotoxicity proxy. The gist of the method: (§1)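 Beta-lactamase reporter inhibition, read as CCF4 fluorescence ratio (ex 405, em 460/530 nm) after 2 h at RT. HEK293T UAS-bla cells, 2500/well, were stimulated with 9-cis-RA at 500 or 100 nM final alongside test compound for 18 h at 37 C.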

The target in assay [19] is Retinoic acid receptor RXR-alpha (Homo sapiens) (UniProt P19793). The description is as above. The note with it: HEK293T RXRa-UAS-bla, beta-lactamase ratio, antagonist mode. The gist of the method: as §1
Assay [20] is described as follows: qHTS assay for environmental chemicals that activate the Aryl hydrocarbon Receptor (AhR) signaling pathway (AID 651777). For activation: % of control where 0% means no effect. Note: nearly all actives have a fitted effect of over 15% in size. Note: potency is the fitted concentration of half-maximal effect. The note with it: 1A2-DRE human hepatoma cells, luciferase, 24 h; activation: stronger effect = higher value. The gist of the method:
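Stable CYP1A2 promoter/DRE-luciferase human hepatoma line treated 24 hr; One-Glo luminescence, 30 min RT.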

Values joined by “and” are separate entries in the source; they are usually repeats but may differ in a detail not shown here. Equal entries are not always repeated. Results filed as inconclusive are left out. Active and inactive are the calls of the source. Unless noted, calls come from the whole dose curve; as a rule, active = well fitted curve in the direction sought with a large enough effect; inconclusive = small, poorly fitted or top-dose-only effect, or another doubt; inactive = no such curve, though single readings can be large; an effect the other way counts as inactive or inconclusive.

Sequence of Retinoic acid receptor RXR-alpha (Homo sapiens) (P19793 whole entry, looked up): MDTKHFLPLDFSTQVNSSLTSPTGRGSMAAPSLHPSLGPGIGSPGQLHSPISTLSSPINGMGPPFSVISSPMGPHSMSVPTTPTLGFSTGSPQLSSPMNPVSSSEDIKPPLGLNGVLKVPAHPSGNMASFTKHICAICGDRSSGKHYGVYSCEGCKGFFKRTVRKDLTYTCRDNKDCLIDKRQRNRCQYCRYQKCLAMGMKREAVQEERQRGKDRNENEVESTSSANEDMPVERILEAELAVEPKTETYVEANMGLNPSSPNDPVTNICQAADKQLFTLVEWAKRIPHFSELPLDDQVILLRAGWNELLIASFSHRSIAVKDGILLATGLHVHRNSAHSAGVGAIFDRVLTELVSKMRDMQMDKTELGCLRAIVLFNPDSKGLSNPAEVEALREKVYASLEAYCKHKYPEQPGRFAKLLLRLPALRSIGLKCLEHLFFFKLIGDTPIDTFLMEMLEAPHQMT

Consider `c1cc2c3c(c1)ccc1cccc(c13)C2`, for which the Potency in [1] and in assay [2] was > 92 µM (inactive) in each case. The Potency entry in [3], in assay [4], in assay [5], in assay [6], in assay [7] and in assay [8] was “inactive” in each case. Further, the Potency result in assay [9], in assay [10], in assay [11], in [12], in assay [13] and in assay [14] was “inactive” each time. Also, the Potency result in [15], in assay [16] and in [17] was “inactive” in each case. Also, the figures for the max response in assay [18] and in assay [19] were -1.55% and -11.6% (inactive), respectively. Moreover, the activation in assay [20] was -0.581% (inactive).
Turning to `CN(C)c1ccc(Cc2ccc(N(C)C)cc2)cc1`, the Potency in assay [1] and in assay [2] was > 92 µM (inactive) throughout. Also, the Potency entry in [3], in assay [4], in assay [5], in [6], in assay [7] and in [8] was “inactive” throughout. Moreover, the Potency result in [9], in assay [10], in assay [11], in assay [12], in assay [13] and in assay [14] was “inactive” in each case. Further, the Potency result in assay [15], in [16] and in assay [17] was “inactive” each time. Moreover, the max response is 3.74% and -6.02% in assay [18]; 1.04% (inactive) and -36.9% (inactive) in assay [19]. For the same compound, in assay [20], the activation is 8.36% (inactive) and 2.98% (inactive).
For the compound `Nc1ccc2c(c1)C(=O)c1ccccc1C2=O`, the Potency in [1] is > 92 µM (inactive); in [20], 14.1 µM (active) and 44.7 µM (active). Further, the Potency result in assay [4], in assay [5], in [8], in assay [9], in assay [11] and in assay [12] was “inactive” in each case. Also, the Potency entry in assay [13], in [14] and in [16] was “inactive” in each case. Moreover, the max response in [18] was -11.8% and -6.92%; in [19], 7.8% (inactive) and -4.23% (inactive).
For `CCCCOC(=O)COc1ccc(Cl)cc1Cl`, the Potency in assay [1] and in assay [2] was > 92 µM (inactive) throughout. The Potency entry in [3], in assay [4], in assay [5], in [6], in assay [7] and in assay [8] was “inactive” throughout. In addition, the Potency entry in assay [9], in assay [10], in [11], in assay [12], in assay [13] and in assay [14] was “inactive” each time. Further, the Potency entry in assay [15], in assay [16] and in [17] was “inactive” in each case. Moreover, the max response was -10.2% and -6.39% in [18]; 5.43% (inactive) and -12.7% (inactive) in [19].
Regarding `CCc1ccc(C(c2ccc(CC)cc2)C(Cl)Cl)cc1`, the Potency in assay [1] and in [2] was > 92 µM (inactive) in each case. Besides, the Potency result in assay [3], in assay [4], in assay [5], in assay [6], in assay [7] and in assay [8] was “inactive” each time. In addition, the Potency entry in assay [9], in [10], in assay [11], in assay [12], in assay [13] and in assay [14] was “inactive” throughout. For the same compound, the Potency result in [15], in assay [16] and in [17] was “inactive” each time. In addition, the max response was -4.78% in assay [18] and -8.97% (inactive) in assay [19]. In addition, in [20], the activation is -0.69% (inactive).
Consider `CCCCCCCC/C=C\CCCCCCCC(=O)N(CCO)CCO`, for which the Potency in assay [1] and in assay [2] was > 92 µM (inactive) each time. Besides, the caspase-3 activation in [4] was 96.6% (active). The Potency entry in assay [5], in assay [6], in assay [7], in [8], in [9] and in assay [10] was “inactive” in each case. Moreover, the Potency entry in [11], in assay [12], in assay [13], in assay [14], in assay [15] and in assay [16] was “inactive” in each case. In addition, the Potency entry in [17] was “inactive”. For the same compound, the activation in assay [20] is 2.99% (inactive).
